# Most compounds without a hit are left out; they make up all but 4.7% or so of the library.
# TRHR enhancer = allosteric enhancers of human TRH receptor; TRHR cells, fluo-8 calcium fluorescence, EC20 TRH enhancement; P34981; enhancement, % at 2 µM; 360,000 tested, 0.66% active; in the data active = enhancement above about 30%; note: 0% is about no effect
# Target sequence (P34981 whole entry, looked up): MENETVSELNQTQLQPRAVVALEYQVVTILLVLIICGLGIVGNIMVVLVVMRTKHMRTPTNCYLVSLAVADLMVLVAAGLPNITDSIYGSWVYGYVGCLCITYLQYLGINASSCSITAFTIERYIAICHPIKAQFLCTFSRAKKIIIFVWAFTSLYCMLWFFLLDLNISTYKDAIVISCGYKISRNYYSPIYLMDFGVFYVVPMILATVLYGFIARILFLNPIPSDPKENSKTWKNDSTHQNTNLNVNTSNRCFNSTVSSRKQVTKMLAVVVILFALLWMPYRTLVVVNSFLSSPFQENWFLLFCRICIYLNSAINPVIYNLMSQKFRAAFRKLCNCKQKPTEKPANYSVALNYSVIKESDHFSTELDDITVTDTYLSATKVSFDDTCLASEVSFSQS
#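 Enhancer read-out: after compound pinning and an initial kinetic agonist-mode read, an EC20 of TRH (10 nM final) was injected and fluo-8 calcium signal (Ex 480/Em 530) followed at 1 s/cycle for 100 cycles in TRHR-expressing cells.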
# TRHR agonist = TRH receptor (human) agonism; 360,000 tested, 0.18% active; activation, % at 2 µM; TRHR cells, calcium flux fluo-8, FDSS agonist mode; note: 0% is about no effect
#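 Agonist-mode FDSS calcium read (Ex 480/Em 530, 1 s cycles) in 1536-well TRHR cells with fluo-8 dye, after 10-cycle baseline and 23 nL compound addition; TRH at EC20 (10 nM final) added afterwards for the enhancer phase.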
# D1 ag = human D1 receptor agonism. P21728. HEK293 T-REx D1 cells, calcium flux, agonist mode. activation, % at 2 µM. 360,000 tested, 1% active. AID 504660; note: 0% is about no effect
#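 Inducible HEK293 T-REx D1 cells, force-coupled to calcium signalling, were plated at 4000 cells/well with tetracycline and held overnight at 30 C. After no-wash calcium dye loading, compound-evoked calcium rise over 180 s flagged agonists.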
# D1 potentiator = potentiators of human D1 dopamine receptor. P21728. HEK293 TREx D1 cells, calcium flux, dopamine EC20 potentiation. potentiation, % at 10 µM. 360,000 tested, 0.036% active. AID 504651; in the data active = potentiation above about 30%; note: 0% is about no effect
# D1 antag = blocks dopamine activation of the human D1 receptor. P21728. HEK293 TREx D1 cells, calcium flux, dopamine EC80; active compounds read low. activity change, negative = inhibition, % at 10 µM. 360,000 tested, 3.2% active. AID 504652; in the data active = activity change below about -30%; note: % is set by controls: 0 for no effect and ±100 for the full control effect
#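 Allosteric or orthosteric antagonism assessed as attenuation of the calcium response to EC80 dopamine, added 180 s after compound, in induced HEK293 Trex D1 cells loaded with no-wash calcium dye.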
# An asterisk follows results filed as active; . = not tested or not shown. Cut-off read from the data, not from the text of the source, unless noted: active = activation above about 30%; inactive = the rest.
SMILES,TRHR enhancer,TRHR agonist,D1 ag,D1 potentiator,D1 antag
O=C(COC(=O)/C=C/c1cccc([N+](=O)[O-])c1)Nc1ccc(Cl)cn1,-1,0,4,-6,-49*
COc1ccc(NC(=O)C2CCN(S(=O)(=O)c3cn(C)cn3)CC2)cc1Cl,-1,0,-1,1,4
OCC1(CCOc2ccccc2)CCN(Cc2ccncc2)CC1,-3,0,0,-5,32
COc1cccc(-n2cc(C(=O)NCCc3ccc(C)cc3)c3ccccc3c2=O)c1,-3,0,0,4,-48*
Cn1cc(/C=C2\SC(=S)N(NC(=O)c3ccccc3)C2=O)c2ccccc21,0,23,75*,0,-12
CCOC(=O)c1ccc(NC(=O)Nc2cc(C)on2)cc1,3,-1,27,-4,-32*
O=S(=O)(NCC(c1ccco1)N1CCN(c2ccccc2F)CC1)c1ccc(F)cc1 (stereo not given),-1,0,-1,-10,-1
Cc1ccccc1C(=O)N=c1ccn(-c2nc3ccccc3nc2NS(=O)(=O)c2ccc(F)cc2)cc1,-3,12,70*,-6,-25
CC(CCc1ccc(O)cc1)NCCC(c1ccccc1)c1ccccc1 (stereo not given),-6,5,87*,-11,-28
Brc1ccc(CN2C3=NCCCN3c3ccccc32)cc1,-3,-1,30*,-10,-11
COC(=O)c1cc(OC)c(OC)cc1NC(=S)N1CCN(Cc2ccccc2)CC1,10,0,-1,-4,-32*
COCCCNc1ncnc2c1c(-c1ccccc1)cn2-c1ccc(C)c(Cl)c1,-2,0,2,2,11
Cc1ccccc1S(=O)(=O)Cc1ccc(C(=O)N2CCN(c3cccc(Cl)c3)CC2)o1,-10,0,4,-3,7
Cn1c(-c2cccc(Br)c2)cnc1NCc1ccccc1O,2,0,4,-5,-35*
COC(=O)c1sccc1S(=O)(=O)N1CCCC(N(C)CCc2ccccn2)C1 (stereo not given),7,0,4,-5,-35*
C#CCOCCOCCOCCNc1nc(N2CCN(C(=O)CCCCCCCCCCNC(=O)[C@H]([C@@H](C)CC)n3cc(CCCCN=C(N)N)nn3)CC2)nc(N2CCN(C(=O)CCCCCCCCCCNC(=O)[C@H](CCCN=C(N)N)n3cc(C[C@@H](C)CC)nn3)CC2)n1,-1,0,2,-10,18
NS(=O)(=O)c1ccc(CCNC(=O)COC(=O)CCc2ccccc2)cc1,2,0,2,-5,-16
Cc1ccccc1-c1nc(NC(=O)CSc2ncnc3sc4c(c23)CCCC4)ns1,4,0,1,3,3
Cc1cccc(C)c1NC(=O)CCS(=O)(=O)c1ccc2c(c1)n(C)c(=O)c(=O)n2C,-6,1,3,-5,-36*
CCOc1ccc(CN2CCN(Cc3[nH]c4ccccc4c3C)CC2CCO)cc1 (stereo not given),19,2,48*,-1,-1
C=CCN1C2CCCC1CC(NC(=O)Nc1cc(C)cc(C)c1)C2 (stereo not given),-1,0,5,-6,-7
CC(C)CNc1cc(NC2CCCCC2)c2c3c(onc13)-c1ccccc1C2=O,-1,0,1,3,-5
COc1ccc(NC(=O)C2=C(C)Nc3nc(CCCO)nn3C2c2ccc(O)cc2)cc1 (stereo not given),-7,0,2,-2,3
Cc1ccc(C(=O)NCCc2nnc3c(C(F)(F)F)cc(Cl)cn23)o1,-22,0,0,-9,-33*
O=C(Nc1c(C(=O)N2CCN(c3ccc(F)cc3)CC2)oc2ccccc12)c1c(F)cccc1F,23,-2,2,-5,-59*
SMILES,TRHR enhancer,TRHR agonist,D1 ag,D1 potentiator,D1 antag
COc1ccccc1N1CCN(C(=O)c2nn(-c3ccc(C)cc3)c(=O)n(C)c2=O)CC1,-5,0,0,0,-2
CC(NC(=O)c1ccc(Br)o1)C1CCCO1 (stereo not given),-6,0,0,-10,-31*
Cc1ccc(S(=O)(=O)c2nnn3c2nc(NCc2cccs2)c2sccc23)cc1C,-14,1,2,-8,-59*
Cc1ccccc1-c1cc2nc(C)c(C)c(=O)n2[nH]1,11,0,4,-4,-33*
Cc1cc(C)c(NC(=O)CN2C(=O)CCn3nc(-c4cccn4C)cc32)c(C)c1,0,0,6,1,-7
COc1ccccc1/C=C/CN1CCCC(CO)(Cc2cccc(Cl)c2)C1 (stereo not given),3,1,4,2,5
Cc1cc(C)n(-c2nnc(N3CCN(c4ccc(F)cc4)CC3)nn2)n1,-1,-1,3,1,-42*
CCn1nc(-c2ccccc2)c(-c2ccccc2)c(C(=O)Nc2ccccc2C(N)=O)c1=O,-5,0,7,0,-42*

# Source: PubChem BioAssay (National Center for Advancing Translational Sciences (NCATS))
